Assay [1] has as its target CCAAT/enhancer-binding protein beta (Homo sapiens) (UniProt P17676). In words: ATG_C_EBP_CIS: Attagene CIS-FACTORIAL HepG2 Assay for human CCAAT/Enhancer Binding Protein (C/EBP) beta (AID 2282927). As to conditions: HepG2 Attagene cis-factorial transcription factor reporter; actives raise or lower the signal. Summed up:
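HepG2 transiently transfected with multiplexed reporter units under cis-regulatory promoters reporting endogenous C/EBPb activity. After 24 h exposure, reporter mRNA assayed by RT-PCR, fluorescent labelling, HpaI digestion and capillary electrophoresis; bidirectional fitting versus DMSO.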

A short description of assay [2]: ATG_CMV_CIS: Attagene CIS-FACTORIAL HepG2 Assay for human CMV (Internal Marker) (AID 2282928).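 Further: endpoint acts as a background internal control marker rather than a target.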 As to conditions: HepG2 CMV promoter reporter, transcription factor profiling; actives raise or lower the signal. In a few lines:
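Cell system: HepG2, transiently transfected multiple reporter units under cis promoters. Exposure: 24 h. Detection: RT-PCR, FAM labeling, HpaI digestion, capillary electrophoresis. Analysis: bidirectional, DMSO baseline.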

Assay [3] is described as follows: ATG_DR4_LXR_CIS: Attagene CIS-FACTORIAL HepG2 Assay for human Liver X Receptor (LXR), DR4 submotif (AID 2282929). Particulars: HepG2 Attagene DR4 cis-reporter, mRNA transcription; actives raise or lower the signal. In a few lines: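 The endpoint is DR4-element-driven reporter transcripts after 24 h chemical exposure of transfected HepG2 cells. These were measured via RT-PCR and capillary electrophoresis, and gain or loss of signal was fitted relative to DMSO controls.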

Assay [4] concerns the target Aryl hydrocarbon receptor (Homo sapiens) (UniProt P35869). In words: ATG_Ahr_CIS: Attagene CIS-FACTORIAL HepG2 Assay for human Aryl Hydrocarbon Receptor (Ahr) (AID 2282930). As to conditions: HepG2 AhR cis-factorial reporter transcription; actives raise or lower the signal. In a few lines: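 HepG2 cells transiently transfected with cis-element-driven multiplexed reporter units; endogenous AhR activity read as reporter mRNA 24 h after dosing, via RT-PCR, 6-FAM labelling, HpaI digestion and capillary electrophoresis. Bidirectional fit relative to DMSO.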

The nature of assay [5]: ATG_AP_1_CIS: Attagene CIS-FACTORIAL HepG2 Assay for human Activator Protein 1 (AP-1) (AID 2282931). As to conditions: HepG2 Attagene cis-factorial AP-1 reporter mRNA; actives raise or lower the signal. Summed up: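 Readout is reporter transcript level from endogenous transcription factor activity, quantified by RT-PCR with fluorescent primer extension and capillary electrophoresis. Transiently transfected HepG2 cells, 24 h exposure. Curves fitted both directions versus DMSO.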

Assay [6] in a line: ATG_AP_2_CIS: Attagene CIS-FACTORIAL HepG2 Assay for human Activator Protein 2 (AP-2) (AID 2282932). As to conditions: HepG2 AP-2 cis-reporter, Attagene transcription factor profiling; actives raise or lower the signal. In a few lines: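 HepG2 cells transiently transfected with cis-element reporter units and exposed for 24 h. Reporter mRNA measured by RT-PCR, FAM labelling, HpaI digestion and capillary electrophoresis. Changes in either direction fitted relative to DMSO.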

Assay [7] is described as follows: ATG_BRE_CIS: Attagene CIS-FACTORIAL HepG2 Assay for human Bone Morphogenetic Protein (BMP) Response Element (BRE) (AID 2282933). Particulars: HepG2 BMP response element reporter, Attagene transcription factor profiling; actives raise or lower the signal. Summed up:
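HepG2 cells transiently transfected with CIS reporter units (endogenous TF activity, BMP response element), dosed 24 h. Reporter mRNA quantified by RT-PCR, fluorescent labelling and capillary electrophoresis; bidirectional fit vs DMSO baseline.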

Assay [8] deals with Retinoic acid receptor alpha (Homo sapiens) (UniProt P10276). In words: ATG_DR5_RAR_CIS: Attagene CIS-FACTORIAL HepG2 Assay for human Retinoic Acid Receptor Alpha (RARE), DR5 submotif (AID 2282934).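 On AC50: reporter responds to endogenous RAR alpha beta and gamma in HepG2 not RARA alone.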 As to conditions: HepG2 Attagene cis-factorial RARE DR5 reporter, mRNA; actives raise or lower the signal. Summed up: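 HepG2 cells transiently transfected with multiplexed reporter units; DR5 cis-element drives reporter through endogenous transcription factors. After 24 h dosing, reporter mRNA quantified by RT-PCR, fluorescent labeling, HpaI digestion and capillary electrophoresis; bidirectional fitting versus DMSO.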

The target in assay [9] is Transcription factor E2F1 (Homo sapiens) (UniProt Q01094). Briefly: ATG_E2F_CIS: Attagene CIS-FACTORIAL HepG2 Assay for human E2F Transcription Factor 1 (AID 2282935). As to conditions: HepG2 Attagene cis-reporter, E2F reporter RNA transcripts; actives raise or lower the signal. Summed up: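 Endogenous E2F1 activity read through cis-promoter reporter units transfected into HepG2. After 24 h compound treatment, reporter mRNA measured by RT-PCR, HpaI digestion and capillary electrophoresis. Bidirectional fit versus DMSO.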

The nature of assay [10]: ATG_E_Box_CIS: Attagene CIS-FACTORIAL HepG2 Assay for human Enhancer Box (E-box) (AID 2282936). Particulars: HepG2 E-box cis-reporter transcription, actives raise or lower the signal. In a few lines:
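HepG2 cells transiently transfected with multiplexed cis-element reporter units, dosed 24 h; reporter mRNA quantified by RT-PCR, 6-FAM labelling, HpaI digestion and capillary electrophoresis. E-box (USF1) signal fitted bidirectionally vs DMSO.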

Structures are written as SMILES. Some compounds were tested as several samples or in several runs, with calls that do not always agree. Active and inactive are the calls of the source. How the source made its calls: active means hit-call score of the fitted dose curve at least 0.9, where 1 is the maximum; inactive means score below 0.9.

Chain of Aryl hydrocarbon receptor (Homo sapiens) (P35869 whole entry, looked up): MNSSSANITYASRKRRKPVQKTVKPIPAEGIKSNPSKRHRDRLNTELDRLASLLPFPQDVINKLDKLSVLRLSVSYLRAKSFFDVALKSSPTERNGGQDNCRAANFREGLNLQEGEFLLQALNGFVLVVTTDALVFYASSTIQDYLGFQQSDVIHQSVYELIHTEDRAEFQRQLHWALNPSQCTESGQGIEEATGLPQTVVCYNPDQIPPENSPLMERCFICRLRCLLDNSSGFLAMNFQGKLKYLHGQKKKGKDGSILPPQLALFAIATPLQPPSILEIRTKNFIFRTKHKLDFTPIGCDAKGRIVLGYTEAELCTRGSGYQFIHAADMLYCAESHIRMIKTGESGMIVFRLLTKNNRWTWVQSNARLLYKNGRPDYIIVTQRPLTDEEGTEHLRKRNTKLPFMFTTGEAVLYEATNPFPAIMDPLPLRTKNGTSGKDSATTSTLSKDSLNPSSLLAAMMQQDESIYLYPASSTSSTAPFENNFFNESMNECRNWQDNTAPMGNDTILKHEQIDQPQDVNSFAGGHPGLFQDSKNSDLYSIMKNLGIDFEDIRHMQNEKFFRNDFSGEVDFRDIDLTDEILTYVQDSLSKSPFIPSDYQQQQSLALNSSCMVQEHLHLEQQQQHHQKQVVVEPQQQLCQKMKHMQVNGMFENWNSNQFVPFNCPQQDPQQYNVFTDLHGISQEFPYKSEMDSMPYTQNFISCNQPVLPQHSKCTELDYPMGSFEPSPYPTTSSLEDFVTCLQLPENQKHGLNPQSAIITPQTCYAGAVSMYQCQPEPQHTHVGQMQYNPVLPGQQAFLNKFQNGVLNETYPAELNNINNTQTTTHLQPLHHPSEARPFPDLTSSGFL
Chain of CCAAT/enhancer-binding protein beta (Homo sapiens) (P17676 whole entry, looked up): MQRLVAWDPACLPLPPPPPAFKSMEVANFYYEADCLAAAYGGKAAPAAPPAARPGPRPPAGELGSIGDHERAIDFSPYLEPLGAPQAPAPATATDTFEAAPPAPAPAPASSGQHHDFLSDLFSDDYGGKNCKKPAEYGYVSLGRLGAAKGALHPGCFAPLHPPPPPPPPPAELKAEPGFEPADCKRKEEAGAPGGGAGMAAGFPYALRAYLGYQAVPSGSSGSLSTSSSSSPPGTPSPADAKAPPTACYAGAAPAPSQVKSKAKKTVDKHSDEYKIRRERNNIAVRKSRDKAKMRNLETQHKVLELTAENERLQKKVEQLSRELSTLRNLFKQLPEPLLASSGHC
Chain of Retinoic acid receptor alpha (Homo sapiens) (P10276 whole entry, looked up): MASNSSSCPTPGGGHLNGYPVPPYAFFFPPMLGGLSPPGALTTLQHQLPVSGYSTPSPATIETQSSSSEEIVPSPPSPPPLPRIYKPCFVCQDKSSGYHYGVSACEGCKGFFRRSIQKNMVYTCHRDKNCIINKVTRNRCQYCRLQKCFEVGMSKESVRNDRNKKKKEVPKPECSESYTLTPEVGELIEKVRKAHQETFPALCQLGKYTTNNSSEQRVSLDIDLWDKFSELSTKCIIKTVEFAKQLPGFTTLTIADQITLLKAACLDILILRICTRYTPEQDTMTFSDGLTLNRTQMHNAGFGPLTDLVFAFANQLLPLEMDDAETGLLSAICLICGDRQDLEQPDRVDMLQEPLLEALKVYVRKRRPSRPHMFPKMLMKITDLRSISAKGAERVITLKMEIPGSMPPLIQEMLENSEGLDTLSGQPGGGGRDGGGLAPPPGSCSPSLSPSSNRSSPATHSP
Chain of Transcription factor E2F1 (Homo sapiens) (Q01094 whole entry, looked up): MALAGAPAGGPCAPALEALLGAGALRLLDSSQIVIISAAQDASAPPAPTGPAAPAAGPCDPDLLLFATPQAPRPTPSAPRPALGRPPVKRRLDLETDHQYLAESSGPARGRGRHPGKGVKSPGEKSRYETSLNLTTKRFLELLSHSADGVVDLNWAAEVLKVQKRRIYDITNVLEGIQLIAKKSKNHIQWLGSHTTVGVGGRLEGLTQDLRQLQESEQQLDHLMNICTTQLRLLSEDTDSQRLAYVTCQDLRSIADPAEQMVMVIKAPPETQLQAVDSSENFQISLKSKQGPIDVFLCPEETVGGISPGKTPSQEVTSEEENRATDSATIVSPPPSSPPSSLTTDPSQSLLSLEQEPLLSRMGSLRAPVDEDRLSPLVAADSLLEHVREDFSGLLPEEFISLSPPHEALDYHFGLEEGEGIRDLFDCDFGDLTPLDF

As for `COC(=O)c1cc(Oc2ccc(Cl)cc2Cl)ccc1[N+](=O)[O-]`, the result in assay [1], in [2], in [3], in assay [5], in assay [6] and in assay [8] was inactive. In addition, the result in assay [9] and in [10] was inactive. Moreover, the concentration at half-maximal activity (AC50) is 17 µM (active) in assay [4] and 64.1 µM (active) in [7].

With `CC(C)N(C(=O)CCl)c1ccccc1`, the outcome in [1], in assay [2], in assay [4] and in assay [7] was inactive. Also, the concentration at half-maximal activity (AC50) in assay [6] was 50.4 µM (active); in assay [8], 59.1 µM (active); in assay [9] it was 48.1 µM (active); in assay [10], 18 µM (active).

Take `CN(C)CCN(C)C`: the outcome in assay [1], in [2], in assay [3], in assay [4], in assay [5] and in assay [6] was inactive. The call in assay [7], in assay [8], in assay [9] and in [10] was inactive.

For `C[As+](C)(C)CC(=O)[O-]`, the outcome in [1], in [2], in assay [3], in assay [4], in [5] and in assay [6] was inactive. The molecule was called inactive in [7], in [9] and in assay [10].

For `C=CCOC(F)(C(F)(F)F)C(F)(F)F`, the outcome in assay [1], in assay [2], in [3], in assay [4], in assay [5] and in [6] was inactive. Moreover, the molecule was classed as inactive in assay [7], in assay [8], in [9] and in assay [10].

On to `c1csc(-c2ccc(-c3cccs3)s2)c1`, for which the result in [1], in assay [2], in assay [6], in assay [7], in [8] and in assay [10] was inactive. In addition, the results for the AC50 in assay [3] and in assay [4] were 2.08 µM (active) and 0.739 µM (active), respectively.

On to `O=[N+]([O-])c1ccccc1O`, for which the outcome in assay [1], in assay [2], in assay [3], in [4], in assay [6] and in [7] was inactive. The molecule was called inactive in [8] and in [10]. In addition, the half-maximal activity concentration (AC50) in assay [8] is 27.3 µM (active).

Consider `O=c1nc(O)n(Cl)c(=O)n1Cl`, for which the result in assay [1], in [2], in [4], in assay [5], in [6] and in [7] was inactive. Besides, the outcome in assay [9] and in [10] was inactive.

On to `O=C(NC(=O)c1c(F)cccc1F)Nc1ccc(Cl)cc1`, for which the outcome in assay [2], in assay [3], in assay [5], in assay [6], in [7] and in [8] was inactive. Further, the molecule was called inactive in [9] and in assay [10]. Also, in [4], the AC50 is 19.6 µM (active).

For `CC(F)(F)CC(F)(F)F`, the result in [1], in assay [2], in assay [3], in assay [4], in assay [5] and in [6] was inactive. The molecule was called inactive in [7], in assay [8], in [9] and in assay [10].

In the case of `c1ccc(-c2cccc(-c3ccccc3)c2)cc1`, the outcome in [1], in assay [2], in [5], in assay [6], in assay [7] and in assay [8] was inactive. Further, the outcome in [9] and in assay [10] was inactive. The AC50 in [3] is 27.4 µM (active); in assay [4] it was 21.9 µM (active).

For the molecule `CCCCN(CCCCO)N=O`, the result in [1], in assay [2], in assay [3], in assay [4], in [6] and in assay [7] was inactive. Besides, the call in assay [8], in assay [9] and in assay [10] was inactive.

Consider `Cc1ccccc1OP(=O)(Oc1ccccc1C)Oc1ccccc1C`, for which the outcome in assay [1], in assay [2], in assay [4], in [6], in [7] and in [8] was inactive. For the same molecule, in assay [10], the outcome was inactive. For the same molecule, the AC50 is 17.5 µM (active) in assay [5] and 69.7 µM (active) in assay [9].

In the case of `Cc1cc(Cl)ccc1O`, the outcome in assay [1], in [2], in assay [3], in assay [4], in assay [5] and in [6] was inactive. Also, the call in assay [7], in assay [8], in assay [9] and in assay [10] was inactive.

With `Nc1nc(=S)[nH][nH]1`, the outcome in assay [1], in [2], in assay [3], in assay [4], in assay [5] and in assay [6] was inactive. Also, the call in [7], in assay [8], in [9] and in [10] was inactive.

For the origin of these results see PubChem BioAssay (EPA / NIEHS).
